# Bioassay records deposited in PubChem BioAssay by National Center for Advancing Translational Sciences (NCATS).
# The sample as a whole holds a higher share of hits than the screen did.
# Tb PYK inh – blocks Trypanosoma brucei pyruvate kinase; Q57TT1; TbPYK enzyme, Kinase-Glo Plus ATP luminescence, 45 min; Potency, µM (series often up to 76.8 µM), inactives show at the top dose activity, negative = inhibition, usual class: inhibitors; 410,000 compounds, 0.12% hits; AID 624173; further: potency means the concentration at half of the fitted maximal effect; on the % scale 0 is the no-effect control and ±100 the full control effect; nearly all actives have a fitted effect of over 50% in size
#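 Enzyme and substrate buffer are dispensed first and compound is pin-transferred. ADP at 130 uM final then starts the reaction, which runs 45 min at room temperature. Detection reagent is added for 10 min before luminescence is imaged.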
# Shiga inhibitor – blocks Shiga toxin action in Vero cells | inhibition, % at 38.7 µM | 290,000 compounds, 9.2% hits | Vero cells, Shiga toxin protein synthesis inhibition reporter; in the data active means inhibition mostly above about 28%, no sharp cut-off; inactive means mostly below about 43%; further: 0% is about no effect
# FBPA Giardia inh – Giardia lamblia aldolase inhibition. AID 2451. purified Giardia FBPA. Potency, µM (doses to about 59.6 µM), for inactives: top-dose activity, negative = inhibition, usual class: inhibitors. A8B2U2. 290,000 compounds, 0.71% hits; further: potency means the concentration at half of the fitted maximal effect; on the % scale 0 is the no-effect control and ±100 the full control effect; nearly all actives have a fitted effect of over 55% in size
#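 40 nM FBPA preincubated 10 min at RT with compound (up to 57.5 uM final), then substrate plus GAPDH/TPI/NAD/arsenate coupling and diaphorase/resazurin added. Fluorescence read after 20 min at RT, 525/598 nm.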
# RE007 growth inh – less growth of the S. pombe RE007 Vpr strain. AID 651644. 360,000 compounds, 0.21% hits. Potency, µM (doses to about 92.2 µM), for inactives: top-dose activity change, negative = less growth, most hits filed as inhibitors. S. pombe RE007 Vpr strain, BacTiter-Glo ATP luminescence, 24 h; active means well fitted falling curve with a large enough effect; inconclusive means small, poorly fitted or top-dose-only effect; inactive means no such curve, though single readings can be large or run the other way; further: potency means the concentration at half of the fitted maximal effect; on the % scale 0 is the no-effect control and ±100 the full control effect; nearly all actives have a fitted effect of over 50% in size
#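 Fission yeast strain RE007, carrying one chromosomally integrated HIV-1 vpr copy, was seeded at OD 0.01 in PMG+AL medium with 23 nL pinned compound. After 24 h at 30 °C and 99% humidity, viability was read by BacTiter-Glo luminescence.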
# Cycloheximide cs – affects cycloheximide protein synthesis inhibition readout, counter-screen. cell reporter, cycloheximide protein synthesis inhibition counterscreen. max response, %. 300,000 compounds, 12% hits; in the data active means max response mostly above about 13%, no sharp cut-off; inactive means mostly below about 14%; further: read at 38.3 µM for the half of the compounds with a filed dose; 0% is about no effect
# LmPK inhibitor – LmPK (Leishmania mexicana) enzyme inhibition; Q27686; purified LmPK, Kinase-Glo ATP luminescence, 1 h; Potency, µM (top dose mostly 57.5 µM), inactives show at the top dose activity change, negative = inhibition, hits mostly inhibitors; 290,000 compounds, 0.37% hits; AID 1721; further: potency means the concentration at half of the fitted maximal effect; on the % scale 0 is the no-effect control and ±100 the full control effect
# Target sequence (Q27686 whole entry, looked up): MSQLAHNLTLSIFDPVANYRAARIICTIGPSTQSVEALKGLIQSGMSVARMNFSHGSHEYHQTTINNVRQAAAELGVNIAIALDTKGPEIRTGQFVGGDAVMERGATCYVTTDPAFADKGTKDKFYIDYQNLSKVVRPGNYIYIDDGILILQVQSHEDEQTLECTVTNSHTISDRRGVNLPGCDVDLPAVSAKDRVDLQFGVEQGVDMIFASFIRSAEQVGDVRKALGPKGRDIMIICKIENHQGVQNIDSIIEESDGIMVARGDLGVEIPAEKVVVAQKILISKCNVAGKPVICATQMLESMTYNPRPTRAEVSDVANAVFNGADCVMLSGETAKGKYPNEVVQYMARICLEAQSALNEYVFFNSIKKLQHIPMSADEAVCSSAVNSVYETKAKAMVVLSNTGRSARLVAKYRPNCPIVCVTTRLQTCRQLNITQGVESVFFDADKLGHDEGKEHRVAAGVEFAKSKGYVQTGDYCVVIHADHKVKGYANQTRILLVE
#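 Screened at intermediate enzyme activity to detect both inhibitors and activators: LmPK at 0.1 nM, with a 0.5 nM enzyme column as activation reference. PEP 0.5 mM, ADP 0.1 mM; ATP detected by luminescence after 1 h.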
# Starred values were filed as active, the others as inactive; u = inconclusive; x = no result shown; [ ] = remark or other dose. Unless noted, the call rests on the fitted dose curve; in most records, active means well fitted curve in the direction sought with a large enough effect; inconclusive means small, poorly fitted or top-dose-only effect, or another doubt; inactive means no such curve, though single readings can be large; an effect the other way counts as inactive or inconclusive.
SMILES,Tb PYK inh,Shiga inhibitor,FBPA Giardia inh,RE007 growth inh,Cycloheximide cs,LmPK inhibitor
c1ccc2c(c1)[nH]c1nc(SCCN3CCOCC3)nnc12,-17%,27,-15%,-29%,13*,-3%
Cc1ccsc1/C=C(\C#N)C(=O)NCc1ccco1,17%,-7,2%,12%,9,0%
Cc1cccc(N=C/C(C(=O)C(F)(F)F)=C(\O)c2ccco2)c1,-9%,-5,19%,x,-1,-5%
Cc1cc(C)nc(Nc2ccc(O)cc2)n1,-2%,41,u,-6%,24*,-7%
O=C(Cc1ccc(Br)cc1)Nc1ncc([N+](=O)[O-])s1,-7%,96*,1%,-14%,68*,8%
Cn1c(SCC(=O)c2ccc3c(c2)OCCO3)nnc1C(F)(F)F,-13%,34,-2%,12%,22*,3%
COc1ccc(/C=N/N2C(=O)CN(C(=O)c3ccccc3)C2c2ccc(OC)cc2)cc1 (stereo unspecified),1%,3,-1%,3%,-3,3%
COc1ccc(Nc2nc(C)cc(C)n2)cc1Cl,-1%,76,u,2%,26*,1%
Cc1ccc(CCC(=O)Nc2ccccc2C(=O)O)o1,-1%,59*,x,-7%,26*,-16%
C=CCNC(=O)c1ccc(-c2cccc([N+](=O)[O-])c2)o1,-2%,69*,-8%,-14%,37*,-2%
COc1ccc(/C=C/c2nc3ccccc3c(=O)o2)cc1,-25%,-4,-1%,-10%,-6,-14%
COc1ccc(Nc2nc(N)nc(CN3CCOCC3)n2)cc1,-8%,15,-19%,19%,5,8%
COC(=O)Nc1nc2ccccc2[nH]1,-9%,x,x,-1%,x,x
CCCOc1cccc(C(=O)Nc2ccc(CN3CCOCC3)cc2)c1,-21%,5,2%,-9%,-1,1%
O=[N+]([O-])c1cccc(COc2ccccc2CN2CCCC2)c1,0%,x,x,-18%,x,x
Cc1cccc(N(C(=O)Nc2ccc(Cl)cc2)C2=NCC(C)S2)n1 (stereo unspecified),-3%,28,1%,-12%,20*,0%
Cc1ccc(SC(C)C(=O)O/N=C(\N)c2ccncc2)cc1 (stereo unspecified),3%,-23,x,4%,20*,-7%
Cn1ccsc1=NC(=O)c1ccc(S(C)(=O)=O)c([N+](=O)[O-])c1,4%,36*,x,3%,43*,0%
O=C1C([N+](=O)[O-])=C(O)c2cccc3cccc1c23,x,8,25µM*,x,11*,-13%
CC(=O)c1c(C)[nH]c(C(=O)OCc2ccccc2F)c1C,4%,95*,-1%,10%,46*,2%
O=C(c1cnccn1)N1CCC[C@@]2(CCN(c3ccccn3)C2)C1,-2%,x,1%,x,x,x
CCCCN(CCCC)c1ncnc2nc[nH]c12,-16%,-10,1%,-6%,-3,0%
O=C(Nc1ccccc1)c1cn2ccccc2n1,-22%,7,-4%,-18%,7,16µM*
Cn1c(=O)c(C(=O)N2CCc3ccccc32)cc2cccnc21,-7%,x,x,-5%,x,x
CSC(=CC(=O)c1ccc(F)cc1)SC,-1%,18,-9%,-23%,26*,-11%
SMILES,Tb PYK inh,Shiga inhibitor,FBPA Giardia inh,RE007 growth inh,Cycloheximide cs,LmPK inhibitor
CCOC(=O)c1c(/N=C/c2c(O)n(-c3ccc(F)cc3)c(=S)[nH]c2=O)sc2c1CCCC2,-10%,-11,-2%,-10%,-5,7%
O=C(COc1ccc(Cl)cc1)NNC(=O)c1ccccn1,-4%,-5,u,-22%,1,-2%
Cc1cc(C)c(NC(=O)CNC(=O)COC(=O)C2=COCCO2)c(C)c1,1%,x,x,2%,x,x
O=C(c1cnccn1)N1CCC2(CC1)CN(Cc1cc(C(F)(F)F)cc(C(F)(F)F)c1)C2,4%,x,-3%,x,x,x
CC(C)([CH2][Sn]([CH2]C(C)(C)c1ccccc1)([CH2]C(C)(C)c1ccccc1)[O][Sn]([CH2]C(C)(C)c1ccccc1)([CH2]C(C)(C)c1ccccc1)[CH2]C(C)(C)c1ccccc1)c1ccccc1,x,-20,3%,x,-16,x
CCOC(=O)c1c(C)[nH]c(CCC(=O)Nc2ccccc2C(=O)OC)c1C,-2%,x,x,x,x,x
CN(C)c1ccc(/C=N/NC(=O)CCc2nc3ccccc3[nH]2)cc1,0%,21,0%,2%,3,4%
Cc1ccc2c(C)c(C(=O)N3CCC(O)(c4ccccc4)CC3)oc2c1C,-5%,-4,8%,14%,-2,-5%
COc1ncnc2c1cnn2-c1ccccc1,1%,81*,-10%,u,37*,-6%
COc1cc2c(cc1NC(=O)CSc1ccccc1)oc1ccccc12,-1%,19,-3%,-4%,29*,-6%
Cc1cc(C)n2nc(-c3ccc(Cl)cc3)cc2n1,10%,100*,-1%,-4%,43*,0%
COc1ccc(C(=O)n2nc(-c3ccccc3)nc2SC)cc1,-2%,11,4%,4%,-2,0%
C[C@H](NC(c1cccc2nc(O)c(O)nc12)P(=O)(O)O)c1ccc(Br)cc1 (stereo partly specified),x,-8,0%,x,-4,x
COCCn1c2c([n+](Cc3cnccn3)c1C)C(=O)c1ccccc1C2=O,0%,x,x,x,x,x
CCOC(=O)/C=C/C(=O)OCC(=O)Nc1ccc(OC)c(Cl)c1,-2%,-2,2%,-3%,12*,0%
NS(=O)(=O)c1ccc(NC(=O)c2ccc3c(c2)OCO3)cc1,14%,-5,-5%,5%,-2,6%
CSc1nc2ccc3nc(NC(=O)c4cccs4)sc3c2s1,-3%,51*,6%,7%,43*,5%
CCOc1ccccc1NC(=O)NCCn1c(=O)oc2ccc(C)cc21,0%,x,x,x,x,x
O=C(Nc1ccc(N2CCN(C(=O)c3ccco3)CC2)cc1)c1ccc(F)cc1,3%,3,-2%,-7%,-2,13%
COc1ccc(-c2[nH]c(-c3ccc4c(c3)OCO4)nc2-c2ccccc2)cc1,3%,-13,-6%,-1%,6,2%
O=C(Nc1cccc([N+](=O)[O-])c1)c1cnccn1,-15%,-38,-3%,-14%,2,-4%
CCN(CC)S(=O)(=O)c1cccc(C(=O)N[C@H](C(=O)Nc2nc3ccccc3s2)C(C)C)c1,-3%,19,-2%,3%,17*,-1%
CCc1ccc(NC(=O)c2cc(C)on2)cc1,-2%,51*,0%,-9%,28*,-13%
